Screening results deposited in PubChem BioAssay by National Center for Advancing Translational Sciences (NCATS).
TGFb SMAD3 inh: TGF-b pathway inhibition; AID 588855; Potency, µM (highest dose often 46.1 µM), inactives show top-dose activity, negative = inhibition, hits mostly inhibitors; hit rate 1.2% among 410,000; HepG2 CAGA-GFP TGF-b/SMAD3 reporter, GFP fluorescence, 18 h; TGF-beta stimulated, 500 pg/mL final; note: % is set by controls: 0 for no effect and ±100 for the full control effect; nearly all actives have a fitted effect of over 65% in size
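Inhibition of TGF-beta-driven CAGA-GFP reporter expression in HEPG2 cells is measured by cellular GFP fluorescence after 18 h stimulation with 500 pg/mL recombinant TGF-beta in 1% FBS medium at 37 degrees C.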
ATXN viability: cell viability loss in ATXN counter-screen; S2 cells (HEK-293 line with an ATXN2-luciferase reporter) viability, CellTiter-Fluor protease fluorescence, 24 h; hit rate 0.49% among 400,000; AID 651635; Potency, µM (series often up to 56.7 µM), hits mostly cytotoxic; note: nearly all actives have a fitted effect of over 40% in size
GLP-1R inv ag: inverse agonists of human GLP-1 receptor. Potency, µM (series often up to 38.3 µM), without a hit: at the top dose activity change, negative = inhibition, actives largely listed as inhibitors. HEK293 GLP-1R CRE-luciferase, luminescence, 24 h; GLP-1R form is constitutively active. P43220. AID 624417. hit rate 1.6% among 410,000; note: % is set by controls: 0 for no effect and ±100 for the full control effect; nearly all actives have a fitted effect of over 55% in size
Target sequence (P43220 whole entry, looked up): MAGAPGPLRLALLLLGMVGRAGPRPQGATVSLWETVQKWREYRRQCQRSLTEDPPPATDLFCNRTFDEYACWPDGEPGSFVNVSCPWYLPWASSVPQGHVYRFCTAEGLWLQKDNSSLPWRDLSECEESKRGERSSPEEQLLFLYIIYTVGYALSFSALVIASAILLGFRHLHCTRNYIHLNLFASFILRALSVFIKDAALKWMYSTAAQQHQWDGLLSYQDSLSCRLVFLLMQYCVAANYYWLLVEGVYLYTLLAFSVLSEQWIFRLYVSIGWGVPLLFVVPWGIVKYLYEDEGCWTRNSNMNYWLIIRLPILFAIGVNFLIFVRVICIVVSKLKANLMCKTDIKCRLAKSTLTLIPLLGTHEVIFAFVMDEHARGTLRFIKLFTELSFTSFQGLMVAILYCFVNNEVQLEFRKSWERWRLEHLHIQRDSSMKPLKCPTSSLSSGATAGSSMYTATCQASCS
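HEK293 cells stably co-expressing a cAMP-responsive luciferase reporter and constitutively active GLP-1R were seeded, incubated 12 h, then exposed to compounds for 24 h at 37 C. Luminescence was read 12 min after detection reagent; inverse agonists lower signal.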
ATXN2 expr inh: ATXN2 expression inhibition | HEK-293 ATXN2-luciferase reporter, luminescence, 24 h | Potency, µM (top dose mostly 57 µM), inactives show at the top dose activity change, negative = inhibition, hits mostly inhibitors | hit rate 0.72% among 360,000; note: % is set by controls: 0 for no effect and ±100 for the full control effect; nearly all actives have a fitted effect of over 55% in size
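qHTS (up to 57 uM final) was run with 24 h compound exposure of reporter cells at 37 °C. Each well was multiplexed: SteadyGlo luminescence measured ATXN2-luciferase expression after a fluorogenic Gly-Phe-AFC viability readout (25 uM final).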
GLP1R ag: GLP-1 receptor (human) agonism; P43220; HEK293 GLP-1R CRE-luciferase, luminescence, 4-6 h; cells express a hypersensitive GLP-1R form; Potency, µM (titrated, usually from 45.6 µM), without a hit: at the top dose activation, usual class: activators; hit rate 0.007% among 380,000; note: % of control where 0% means no effect
HepG2 tox: kills HepG2 cells in TGF-b inhibitor counter-screen. HepG2 CAGA-GFP viability, ATP luminescence, 18 h. Potency, µM (top dose mostly 46.1 µM), for inactives: at the highest dose activity change, negative = cytotoxicity, hits mostly cytotoxic. hit rate 0.76% among 410,000. AID 588856
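CellTiter-Glo luminescence gave cytotoxicity after 18 hours at 37 degrees C. The cells were HepG2 CAGA-GFP in 1% FBS DMEM, stimulated with 500 pg/mL TGF-beta after compound addition. %Activity was normalised to no-cell wells (complete cell-killing) and DMSO (no toxicity), and curves were fitted and classified.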
* = called active by the depositor; i = inactive; ? = inconclusive; / = not tested or not shown; [ ] = remark or other dose. Sampled rows, rich in hits. Any-hit rate of the full collection: about 3.7%. Calls come from the whole dose curve; as a rule, active = well fitted curve in the direction sought with a large enough effect; inconclusive = small, poorly fitted or top-dose-only effect, or another doubt; inactive = no such curve, though single readings can be large; an effect the other way counts as inactive or inconclusive. Potency is the fitted concentration of half-maximal effect.

SMILES	TGFb SMAD3 inh	ATXN viability	GLP-1R inv ag	ATXN2 expr inh	GLP1R ag	HepG2 tox
COc1cc2c(cc1OC)/C(=C/c1ccc(Br)cc1)C(=O)OC2	0%	i	11µM*	-33%	11%	-10%
O=C1C(=O)c2c(ccc3ccccc23)-c2ccccc21	?	5µM*	?	3.2µM*	0%	-4%
CCCC(=O)Nc1ccccc1NC(=O)CN(C)S(=O)(=O)c1ccc(C)cc1	-7%	i	-12%	4%	0%	13µM*
COc1ccc(Cl)cc1NC(=O)CN(C)C(=O)c1cc2c(F)cccc2s1	?	?	?	/	-4%	-20%
Nc1ccc([N+](=O)[O-])c(C(F)(F)F)c1	/	i	/	6%	/	/
CCCc1ccc(OCC(=O)N2CCN(C(=O)COc3ccc(CCC)cc3OC)CC2)c(OC)c1	/	i	/	-2%	/	/
Cn1c(CCNC(=O)C2CC23CCN(C(=O)C2=CCCC2)CC3)nc2ccccc21 (stereo not drawn)	/	i	/	/	/	/
COC1CCC(N(C(=O)C2CCC(C)CC2)c2cc(C3=CCCCC3)sc2C(=O)O)CC1 (stereo not drawn)	/	/	/	-1%	/	/
Cc1cc(CNC(=O)[C@]2(C(F)(F)F)C[C@H](CCC3CCCCC3)CCCO2)nn1C	?	/	/	/	/	-34%
CC(=O)/C=C/c1ccc2ccccc2n1	?	i	?	2%	0%	20µM*
C=CC(=O)Nc1cccc(Oc2ccnc3[nH]ccc23)c1	?	8.9µM*	-24%	-33%	0%	2%
CC(O)C(NS(=O)(=O)c1ccc(Cl)cc1)C(=O)OCC(=O)c1c[nH]c2ccccc12 (stereo not drawn)	?	i	5.6µM*	-38%	8%	-23%
O=C(Cc1cccs1)N/N=C\c1ccc([N+](=O)[O-])s1	?	?	2%	/	3%	-15%
COc1ccc(S(=O)(=O)N2CCN(Cc3ccc4c(c3)OCO4)CC2)cc1OC	4%	i	-4%	-3%	1%	-6%
CC(=O)O[C@H]1C[C@@H]2CC[C@H]3[C@H]4C[C@H]([N+]5(C)CCCCC5)[C@@H](OC(C)=O)[C@@]4(C)CC[C@@H]3[C@@]2(C)C[C@H]1N1CCCCC1	/	/	/	0%	/	/
CC(C)(C)n1ncc2c(=O)n(Cc3c(F)cc(Cl)cc3F)cnc21	-15%	/	/	/	/	-18%
O=C(CCC(=O)OCC(=O)c1ccccc1)NC1CCCCC1	?	i	-18%	1%	3%	5.6µM*
O=C1CN(C(=O)c2ccc(S(=O)(=O)N3CCCCC3)cc2)C(c2ccc(F)cc2)c2cc(F)ccc2N1 (stereo not drawn)	-14%	i	?	0%	/	-21%
Cc1ccc(OCCn2c(CNc3cccc(C)c3)nc3ccccc32)cc1	13µM*	i	?	-16%	/	-35%
CC(C)CC(=O)Nc1n[nH]c2c1CN(C(=O)C1CCN(C)CC1)C2(C)C	/	/	/	1.1µM*	/	/
CC(C(=O)Nc1ccc(C#N)cc1)N(C)CC(=O)Nc1ccccc1Br (stereo not drawn)	?	i	11µM*	-27%	2%	-39%
CCOC(=O)C1(CCCc2ccccc2)CCN(Cc2cnn(C)c2)CC1	4%	?	?	-32%	13%	-31%
CC(C)c1ccc(OCC(=O)NCC(c2ccc(Cl)cc2)N2CCOCC2)cc1 (stereo not drawn)	?	?	-18%	-25%	/	-26%
CCN(c1ccccc1)S(=O)(=O)c1cccc(C(=O)NCC2(N(C)C)CCCCC2)c1	0%	i	10µM*	/	-2%	-29%
COc1ccccc1N=CC=C1OC(C)(C)C(C)(C)O1	?	i	2.2µM*	-7%	0%	-44%
SMILES	TGFb SMAD3 inh	ATXN viability	GLP-1R inv ag	ATXN2 expr inh	GLP1R ag	HepG2 tox
Cc1csc(C)[n+]1CCC1CCCCC1	-18%	/	/	/	/	-5%
Cc1oc(C(C)(C)C)cc1C(=O)NC1CCN(Cc2ccccc2)CC1	-16%	i	13µM*	-13%	-1%	-7%
CNC(=O)C1(C(F)(F)F)CC(CCCO)CCCO1 (stereo not drawn)	-9%	/	/	/	/	-11%
Cc1[nH]c2ccccc2c1C(=O)CNc1ccc(Br)cc1	?	/	/	/	/	-31%
COc1ccc(-n2cc(C(=O)c3cc(Cl)ccc3O)cc(C#N)c2=O)cc1	0%	/	-26%	-21%	10%	-10%
Cc1cc(C)cc(NC(=O)c2cc(S(=O)(=O)N3CCCCC3)c[nH]2)c1	0%	/	-13%	/	/	-9%
COc1ccc(-n2ccc3ccccc32)cc1	-3%	i	?	/	19%	12%
NC(N)=NCC1COC2(CCCCC2)O1 (stereo not drawn)	/	i	/	/	/	/
Cc1ccc(-c2nc(-c3ccccn3)no2)cc1	-1%	i	0.89µM*	2µM*	-28%	13µM*
O=c1c(Cl)c(N/N=C/c2ccc(Cl)cc2)cnn1-c1ccccc1	?	?	?	/	-1%	14µM*
COc1ccc(C2CC(c3ccc(F)cc3)=NN2c2ccccc2)cc1OC (stereo not drawn)	0%	?	10µM*	0%	7%	1%
O=C(CNC(=O)c1ccccc1Cl)N/N=C/c1ccc([N+](=O)[O-])s1	13µM*	i	-24%	-30%[11.3 µM]	3%	10µM*
CCOc1ccccc1CN1CCc2nc(N3CCN(c4ccccc4F)CC3)ncc2C1	?	?	10µM*	?	/	-20%
Cc1cc(O)c(C(C)C)cc1Cl	/	i	/	3%	8%	/
COc1cccc(/C=N/NC(=O)c2cc3c(OC)ccc(OC)c3[nH]2)c1O	?	i	?	/	7%	0%
CCSc1nnc(C(C)NS(=O)(=O)c2cccc(Cl)c2C)n1C (stereo not drawn)	/	i	/	/	/	/
CCCOc1ccc(NC(=O)CC2C(=O)N(C)C(=S)N2Cc2cccs2)cc1 (stereo not drawn)	?	i	7.9µM*	-5%	-7%	-7%
CCCCC(=O)Nc1nnn(CCC)n1	19%	i	1%	3%	1%	-11%
COc1ccc(OC)c(NC(=O)C2(C)CCN2Cc2cccc(OC)c2F)c1 (stereo not drawn)	-19%	?	?	?	0%	-10%
Oc1cc(-c2nc3ccccc3s2)cc2c1OCCN(Cc1cccn1-c1ncccn1)C2	/	i	/	/	/	/
